This is part of a sample that, as a whole, favours compounds with a hit. Of some 83,000 tested, about 20% had one in any assay.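 Plates (96-well) were seeded with cells, treated with compound at one concentration, and incubated for 48 hours before percent growth was determined.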 Unmarked numbers belong to inactive results. Calls of active or inactive are those of the source. The calls were made as follows: active = growth percent below 10; inactive = the rest.
Tests used:
Assay in all cases: NCI-60 one-dose screen, 48 h (100 = growth as untreated, 0 = no growth, -100 = all killed)
SK-MEL-2 melanoma = conditions: 10 µM unless noted
EKVX NSCLC = conditions: 10 µM
SN12C renal = conditions: 10 µM unless noted
UO-31 renal = conditions: 10 µM unless noted
TK-10 renal = conditions: 10 µM unless noted
ACHN renal = conditions: 10 µM unless noted
A498 renal = conditions: 10 µM unless noted
CCRF-CEM leukemia = conditions: 10 µM
MOLT-4 leukemia = conditions: 10 µM unless noted
SR leukemia = conditions: 10 µM unless noted
RPMI-8226 leukemia = conditions: 10 µM unless noted
OVCAR-8 ovarian = conditions: 10 µM unless noted
OVCAR-5 ovarian = conditions: 10 µM unless noted
OVCAR-4 ovarian = conditions: 10 µM unless noted
SK-OV-3 ovarian = conditions: 10 µM unless noted
IGROV1 ovarian = conditions: 10 µM unless noted
OVCAR-3 ovarian = conditions: 10 µM unless noted
HS 578T breast = conditions: 10 µM unless noted
NCI/ADR-RES ovarian = conditions: 10 µM unless noted

SMILES	growth (SK-MEL-2 melanoma)	growth (EKVX NSCLC)	growth (SN12C renal)	growth (UO-31 renal)	growth (TK-10 renal)	growth (ACHN renal)	growth (A498 renal)	growth (CCRF-CEM leukemia)	growth (MOLT-4 leukemia)	growth (SR leukemia)	growth (RPMI-8226 leukemia)	growth (OVCAR-8 ovarian)	growth (OVCAR-5 ovarian)	growth (OVCAR-4 ovarian)	growth (SK-OV-3 ovarian)	growth (IGROV1 ovarian)	growth (OVCAR-3 ovarian)	growth (HS 578T breast)	growth (NCI/ADR-RES ovarian)
Cc1nnc(-c2cc3c(ccc4ccccc43)oc2=O)c2cn(-c3ccc(Cl)cc3)nc12	95.4%	84%	99.5%	66.2%	151%	97.5%	103%	74.1%	75.4%	80.4%	75%	96.3%	108%	83.8%	91.7%	87%	89.8%	93.8%	96.3%
O=C(/C=C1\C(=O)N(Cc2ccc([N+](=O)[O-])cc2)c2ccccc21)c1ccc(OCCN2CCCC2)cc1	93.7%	71.5%	37.3%	40.8%	82.8%	45.7%	83.1%	15.2%	9.27% (active)	-19% (active)	28.4%	66%	77.3%	64.9%	102%	74.9%	62.7%	50.1%	75.6%
COc1ccc(C2=C/C(=C\c3ccc(Cl)cc3)C(=O)NN2C(=S)NN)cc1	97.3%	94.2%	104%	79.6%	129%	96.5%	99.3%	91.6%	97.8%	93%	86.5%	94.2%	112%	90%	89.5%	107%	111%	96.6%	94.5%
COc1cc2cc3cc4cc(OC)c(OC)cc4c(C)[n+]3cc2cc1OC (tested in a mixture with another compound)	69.5%	60.8%	85.7%	59.6%	117%	95.2%	93.6%	51.8%	40.1%	–	43%	76.2%	104%	83.8%	107%	–	65.9%	90.1%	93.1%
CCc1c(C)c2ccc(OCC(=O)N=Nc3c(O)[nH]c4ccccc34)c(C)c2oc1=O	32.9%	88.9%	-43% (active)	64.8%	61.3%	82.2%	56.9%	10.3%	8.66% (active)	8.17% (active)	-3.81% (active)	-11.3% (active)	24%	-21.7% (active)	80.9%	–	-58.2% (active)	-5.77% (active)	47.7%
O=C(CCCC(=O)Nc1ccc(Cn2nnc3cc(Cl)c(Cl)cc32)cc1)Nc1ccc(CN2N=NC3C=C(Cl)C(Cl)=CC32)cc1 (configuration not stated)	87.7%	75.6%	89.9%	50.4%	107%	83.8%	78.3%	68.1%	83.2%	–	64.4%	76.3%	95.8%	65.6%	86.3%	81.1%	87.7%	91.5%	83.1%
O=C(O)c1ccc(Br)nc1	96.1%	95.6%	98.1%	86.3%	86.8%	103%	–	95.7%	99.8%	95.9%	98.7%	98.3%	86.1%	98.6%	92.3%	107%	102%	102%	102%
Cc1cc2c(-c3nc4ccccc4n3C)c(O)c(O)cc2c(O)c1-c1c(C)cc2c(-c3nc4ccccc4n3C)c(O)c(O)cc2c1O	37.2%	56.8%	35.2%	76.3%	57.1%	89.1%	28.5%	20.5%	26.7%	56.4%	24.4%	32.1%	58.1%	70.1%	83.2%	89.7%	71.3%	28.4%	102%
Cc1ccc(NCc2cn(-c3ccc(C(=O)O)cc3)nc2-c2ccc(C(=O)O)cc2)cc1	94.3%	106%	108%	90.6%	99%	108%	–	104%	105%	103%	109%	97.8%	106%	109%	102%	107%	101%	101%	102%
CCOC(=O)C1CCCN1C(=O)C1(NC(C)=O)CCCC1 (configuration not stated)	110%	100%	118%	88.5%	107%	117%	–	97.4%	116%	102%	95.7%	103%	96.4%	105%	104%	96.8%	103%	–	103%
